Source: PubChem
In the library only some 3% were active in any assay of this set; here they are far more common.
SARS PLP yeast – blocks SARS-CoV papain-like protease in a yeast assay; actives 0.19% (n = 330,000); S. cerevisiae expressing SARS-CoV PLpro, growth rescue; AID 485353; Potency, µM (doses to about 32.9 µM), for inactives: at the highest dose activity, positive = growth rescue, usual class: activators; calls by dose curve; further: 0% is about no effect; nearly all actives have a fitted effect of over 55% in size
Sm TGR inh – blocks Schistosoma mansoni thioredoxin glutathione reductase; Potency, µM (series often up to 114 µM), inactives show at the top dose activity change, negative = inhibition, most hits filed as inhibitors; Q962Y6; purified TGR, DTNB reduction, TNB absorbance 405 nm; actives 3% (n = 360,000); active means well fitted inhibition curve with a large enough effect; inconclusive means small, poorly fitted or top-dose-only effect; inactive means no such curve, though single readings can be large or run the other way; further: on the % scale 0 is the no-effect control and ±100 the full control effect; nearly all actives have a fitted effect of over 60% in size
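TGR 20 nM + NADPH 100 uM (dispensed conc.), cpd preinc 15 min RT; start with NADPH (500 uM addition) then DTNB (15 mM addition). Kinetic TNB absorbance, 405 nm filter. Four-parameter Hill fit across titration.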
An asterisk follows results filed as active; [ ] = remark or other dose. Potency means the concentration at half of the fitted maximal effect.

What do the screens show for `COc1cccc(N2C(=O)C(CC(=O)Nc3cccc(F)c3)N(C(C)C)C2=O)c1` (centres undefined)?
Sm TGR inh: -3%

Results for Cc1cccc(N2C(=O)CC(Sc3ccccc3C(=O)O)C2=O)c1 (centres undefined) ?
SARS PLP yeast: -85%; Sm TGR inh: 14µM*

Results for O=C(C[n+]1ccc(C(=O)NCc2ccccc2)cc1)c1ccc(OC(F)F)cc1 ?
SARS PLP yeast: 1%; Sm TGR inh: 1%

How did CC(C)(C)OC(=O)N1CCC(c2c(C(=O)NCc3ccccc3)cnn2-c2cccc(F)c2)CC1 do in these assays?
Sm TGR inh: -8%

Results for CC(=O)c1cc(C(=O)Nc2cc(C)cc(C)c2)c2ccccn12 ?
Sm TGR inh: 0%

What do the screens show for `CC(C)C(=O)Nc1ccc(N2CCN(c3ccc(F)cc3)CC2)cc1`?
SARS PLP yeast: 0%; Sm TGR inh: 0%

Results for O=[N+]([O-])c1ccc(Nc2ccccn2)c([N+](=O)[O-])c1 ?
SARS PLP yeast: 1%; Sm TGR inh: -14%

How did O=C(Nc1ccc(Cl)cc1)[C@@H]1[C@@H]2C(=O)N(c3ccc(Cl)cc3)C(=O)[C@@H]2[C@H]2C=CC=NN21 do in these assays?
SARS PLP yeast: 1%; Sm TGR inh: 50µM*

What do the screens show for `Cc1cc(C(=O)N/N=C/c2ccc([N+](=O)[O-])o2)c(C)o1`?
SARS PLP yeast: -3%; Sm TGR inh: inconclusive

What do the screens show for `O=C(Nc1ccc(F)cc1)N1CCN(c2ncccn2)CC1`?
SARS PLP yeast: 0%; Sm TGR inh: 0%

What do the screens show for `C#CC[N+](C)(C)CCCCCCCCCCCC`?
SARS PLP yeast: -53%; Sm TGR inh: 0%

How did O=C(CCS(=O)(=O)c1ccc(Br)cc1)Nc1ccc2c(c1)OCO2 do in these assays?
SARS PLP yeast: 6%; Sm TGR inh: 40µM*

What do the screens show for `CNC(=S)N/N=C(\C)c1ccc2c(c1)OCO2`?
SARS PLP yeast: 22%; Sm TGR inh: inconclusive

What do the screens show for `CCCCn1nnc(NC(=S)NC(=O)c2ccc(OCC)c([N+](=O)[O-])c2)n1`?
SARS PLP yeast: 12%; Sm TGR inh: 40µM*

What do the screens show for `CCC1CCCCN1CCCNC(=O)c1ccc2c(c1)N(Cc1cccc(C)c1)C(=O)c1ccccc1S2(=O)=O` (centres undefined)?
Sm TGR inh: 8%

How did O=C1NC(c2cn(-c3ccccc3)nc2-c2cccs2)C(C(=O)c2cccnc2)C(O)(C(F)(F)F)N1 (centres undefined) do in these assays?
SARS PLP yeast: 3%; Sm TGR inh: inconclusive

How did COC(=O)c1nnn(-c2cccc(C)c2)c1C(=O)OC do in these assays?
Sm TGR inh: -3%

How did CCCOc1ccc(C2Nc3cccc4cccc(c34)N2)cc1 do in these assays?
SARS PLP yeast: -4%; Sm TGR inh: 14µM*

Results for O=C(Nc1nc(-c2ccccn2)cs1)c1ccco1 ?
SARS PLP yeast: 1%; Sm TGR inh: 32µM*

How did CN(C)c1ccc(CN(CC2CCCO2)C(=O)COc2ccc(Cl)cc2)cc1 (centres undefined) do in these assays?
Sm TGR inh: 2%

How did O=C(Nc1ccc2oc(-c3cccnc3)nc2c1)c1ccc(Br)o1 do in these assays?
SARS PLP yeast: -8%; Sm TGR inh: 28µM*

How did COc1cccc(CNC(=O)CC2C(=O)NCCN2CCCc2ccccc2)c1 (centres undefined) do in these assays?
SARS PLP yeast: -6%; Sm TGR inh: -26%

How did CCCCNc1oc(-c2ccc(OC)cc2)nc1S(=O)(=O)c1ccccc1 do in these assays?
SARS PLP yeast: 2%; Sm TGR inh: 32µM*

How did CC#C[C@]1(O)CC[C@H]2[C@@H]3CCC4=CC(=O)CCC4=C3[C@@H](c3ccc(N(C)C)cc3)C[C@@]21C do in these assays?
SARS PLP yeast: -7%; Sm TGR inh: 0%

How did CNC(=S)Nc1cccc(C(=O)O)c1 do in these assays?
SARS PLP yeast: 0%; Sm TGR inh: 3.2µM*

Results for O=C1C2C3C=CC(O3)C2C(=O)N1CC(O)c1ccccc1 (centres undefined) ?
SARS PLP yeast: -8%; Sm TGR inh: 11µM*

What do the screens show for `N#C/C(=C\c1c(Oc2ccc(Br)cc2)nc2ccccn2c1=O)c1nc2ccccc2s1`?
Sm TGR inh: -17%

How did COc1ccccc1NC(=O)c1cccc(S(=O)(=O)N2CCCCCC2)c1 do in these assays?
Sm TGR inh: 7%

What do the screens show for `CCCCC(=O)Nc1cc(-c2cn3cccnc3n2)ccc1C`?
Sm TGR inh: -2%

What do the screens show for `COc1cccc2sc(Nc3nnc(-c4ccc(F)cc4)o3)nc12`?
SARS PLP yeast: -11%; Sm TGR inh: -5%

How did O=C1OC(c2cccs2)=N/C1=C\c1ccc(-c2ccccc2Cl)o1 do in these assays?
SARS PLP yeast: -1%; Sm TGR inh: inconclusive

Results for CCOC(=O)c1cnc2ccc(C(=O)OC)cc2c1NCCCN1CCOCC1 ?
SARS PLP yeast: 9%; Sm TGR inh: inconclusive

How did Cc1ccc(-n2c(=O)c3c(c4cc(C)ccc4n3C)n(CC(=O)NCCC3=CCCCC3)c2=O)cc1 do in these assays?
Sm TGR inh: -2%

What do the screens show for `CCN(CC)CC#CCC(O)(c1ccccc1)c1ccccc1`?
SARS PLP yeast: 0%; Sm TGR inh: -16%[57.1 µM]

How did CCOC(=O)c1c(NC(=O)CSc2cn(CCNC(=O)c3ccccc3F)c3ccccc23)sc2c1CCCC2 do in these assays?
Sm TGR inh: -1%

How did O=C(O)C[C@@H]1C(=O)O[C@@H]2C(COC(=O)c3cc(O)c(O)c(O)c3)O[C@@H](OC(=O)c3cc(O)c(O)c(O)c3)[C@@H](OC(=O)c3cc(O)c(O)c4c3[C@H]1[C@H](O)C(=O)O4)[C@H]2OC(=O)c1cc(O)c(O)c(O)c1 (some centres undefined) do in these assays?
SARS PLP yeast: 1.4µM*; Sm TGR inh: 16µM*
